What was measured:
Assay in all cases: PBM binding z-score (relative to random genomic background probes); higher = stronger binding; sequences stand for … in GC…GCGATTGACAGCGTAGAATGAAGG
[1] = tested on: FXR:RXRa (NR concentration 270 nM, RXRa partner concentration 90 nM)
Summary of the method: (§1)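 Regression normalization was applied to scanned fluorescence from custom Agilent 4×180K protein-binding microarrays. Before scanning, arrays were incubated 1 h with ligand-free nuclear receptor dimers, and binding was detected with antibodies against each partner (one per run). Binding z-scores use the random background probes as reference.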

[2] = tested on: LXRa:RXRa (NR concentration 270 nM, RXRa partner concentration 90 nM)
Summary of the method: as §1

[3] = tested on: LXRa homodimer (NR concentration 270 nM)
Summary of the method: as §1

[4] = tested on: LXRb:RXRa (NR concentration 270 nM, RXRa partner concentration 90 nM)
Summary of the method: as §1

[5] = tested on: LXRb homodimer (NR concentration 270 nM)
Summary of the method: as §1

[6] = tested on: PPARa:RXRa (NR concentration 270 nM, RXRa partner concentration 90 nM)
Summary of the method: as §1

[7] = tested on: PPARg:RXRa (NR concentration 180 nM, RXRa partner concentration 90 nM)
Summary of the method: as §1

[8] = tested on: PPARg:RXRa 270nM:90nM, anti-RXR (NR concentration 270 nM, RXRa partner concentration 90 nM)
Summary of the method: as §1

[9] = tested on: PPARg:RXRa 30nM:10nM, anti-RXR (NR concentration 30 nM, RXRa partner concentration 10 nM)
Summary of the method: as §1

[10] = tested on: PPARg:RXRa 90nM:30nM, anti-RXR (NR concentration 90 nM, RXRa partner concentration 30 nM)
Summary of the method: as §1

[11] = tested on: PPARg:RXRa DBDmut IVT, anti-RXR (DBD mutation: RXRa K156A/R161A, NR concentration 270 nM, RXRa partner concentration 90 nM)
Summary of the method: as §1

[12] = tested on: PPARg:RXRa IVT, anti-PPARg (NR concentration 270 nM, RXRa partner concentration 90 nM)
Summary of the method: as §1

[13] = tested on: PPARg DBDmut:RXRa IVT, anti-PPARg (DBD mutation: PPARg1 K132A/R137A, NR concentration 270 nM, RXRa partner concentration 90 nM)
Summary of the method: as §1

[14] = tested on: PPARg DBDmut IVT, anti-PPARg (DBD mutation: PPARg1 K132A/R137A, NR concentration 270 nM)
Summary of the method: as §1

[15] = tested on: PPARg homodimer (NR concentration 180 nM)
Summary of the method: as §1

[16] = tested on: PXR:RXRa (NR concentration 270 nM, RXRa partner concentration 90 nM)
Summary of the method: as §1

[17] = tested on: PXR homodimer (NR concentration 270 nM)
Summary of the method: as §1

[18] = tested on: RARa:RXR (NR concentration 270 nM, RXRa partner concentration 90 nM)
Summary of the method: as §1

[19] = tested on: RARa homodimer (NR concentration 270 nM)
Summary of the method: as §1

[20] = tested on: RARb:RXRa (NR concentration 270 nM, RXRa partner concentration 90 nM)
Summary of the method: as §1

| Sequence | PBM binding z-score [1] | PBM binding z-score [2] | PBM binding z-score [3] | PBM binding z-score [4] | PBM binding z-score [5] | PBM binding z-score [6] | PBM binding z-score [7] | PBM binding z-score [8] | PBM binding z-score [9] | PBM binding z-score [10] | PBM binding z-score [11] | PBM binding z-score [12] | PBM binding z-score [13] | PBM binding z-score [14] | PBM binding z-score [15] | PBM binding z-score [16] | PBM binding z-score [17] | PBM binding z-score [18] | PBM binding z-score [19] | PBM binding z-score [20] |
| --- | --- | --- | --- | --- | --- | --- | --- | --- | --- | --- | --- | --- | --- | --- | --- | --- | --- | --- | --- | --- |
| AGAACGAGGGCACGCTAAGTTGATAGCAGAGTAG | 0.75 | 0.717 | -0.396 | 0.353 | -0.515 | 2.07 | 2.2 | 1.87 | 0.473 | 1.22 | 4.41 | 3.93 | 1.79 | 0.754 | 0.364 | 1.11 | 0.0616 | 1.3 | -0.579 | 2.51 |
| GATACAGCGTCAAGGCCAGAGTACGCGTATTGAT | -0.565 | -0.762 | -0.347 | -0.832 | -0.969 | -0.514 | 0.602 | -0.494 | -0.309 | -0.649 | -0.697 | -0.358 | -0.853 | -0.941 | -0.474 | -0.434 | -0.406 | -0.6 | -0.441 | 0.0727 |
| CGTCCCAGGTCAGAGAGGTCAGTGAATGCCGAGT | 4.31 | 4.12 | 2.6 | 3.58 | 0.209 | 3.75 | 2.21 | 2.76 | 0.0256 | 1.76 | 1.78 | 2.54 | -0.171 | -0.892 | 3.01 | 5.38 | 10.2 | 4.83 | 0.426 | 4.48 |
| TCTAGCAGGCCAGAGGGTCACCCAAGAGGTACGG | 1.31 | 1.35 | -0.606 | 1.36 | -0.868 | 2.83 | 1.73 | 2.84 | 1.92 | 2.71 | 0.386 | 0.974 | -0.634 | -0.348 | 0.411 | 2 | -0.502 | 2.95 | 0.0468 | 2.43 |
| CCTTACGGGACAAGGTTATAGCACGGGTGGTACG | 0.441 | 0.693 | -0.25 | 0.134 | -0.233 | 1.02 | 1.08 | 0.756 | 0.00492 | 0.323 | -0.648 | 0.0765 | -0.507 | -0.996 | 0.819 | 0.699 | 0.148 | 1.01 | 0.441 | 0.996 |
| AGTCAATGTTCAGGACGAGGTAACGTAAAGCACG | -0.0403 | -0.35 | -0.0733 | -0.154 | -0.516 | -0.141 | 0.531 | -0.297 | 0.071 | -0.0574 | -0.569 | 0.526 | 0.282 | 0.266 | -0.126 | -0.119 | -0.33 | 0.306 | 0.567 | 0.167 |
| AGAATGAGGTTAAGATGAGGGAAACAGAATACAT | 2.41 | 2.35 | 0.0375 | 1.84 | 0.124 | 3.52 | 2.55 | 2.24 | 1.31 | 1.78 | 2.68 | 2.39 | 1.61 | 0.526 | 0.984 | 1.35 | 0.581 | 2.22 | 0.74 | 1.95 |
